Data: PubChem BioAssay (NCATS)
Inconclusive results are not listed. Unmarked numbers belong to inactive results. Activity calls are given as the source filed them. Calls come from the whole dose curve; as a rule, active = well fitted cell-killing curve with a large enough effect; inconclusive = small, poorly fitted or top-dose-only effect, or effect the other way; inactive = flat fitted curve, though single readings scatter.

These compounds were tested on HeLa (assay: Primary qHTS to identify gynecologic anti-cancer compounds using libraries of approved drugs and bioactive compounds (AID 1345084; note: nearly all actives have a fitted effect of over 55% in size)). Conditions: Gynecologic cancer cell panel viability, ATPlite luminescence, 48 h; series mostly up to 57.5 µM; activity change, negative = cytotoxicity: at the top concentration.
In short: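 Five-point cytotoxicity, 48 h drug exposure at 37 C, 5% CO2, on cells seeded 16 h beforehand. ATP content read by ATPlite luminescence.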
% is set by controls: 0 for no effect and ±100 for the full control effect; potency is the fitted concentration of half-maximal effect.

Row | Compound | activity change, negative = cytotoxicity | Potency
1 | CN(Cc1cccc(-c2ccncc2)c1)C(=O)Oc1ccc(-c2ccc(C(N)=O)cc2)cc1 | 3.41% | –
2 | CN(C(=O)C(c1ccccc1)c1ccccc1)[C@H](CN1CC[C@H](O)C1)c1ccccc1 | 1.69% | –
3 | Fc1cc(F)c2c(c1)C1C=CCC1C(c1cccnc1)N2 (configuration not stated) | – | 10 µM (active)
4 | C/C=C(\C)C(=O)OC1CC2C(CC=C3CC(OC4CC(OC)C(OC5CC(OC)C(OC6CC(OC)C(OC7CC(OC)C(O)C(C)O7)C(C)O6)C(C)O5)C(C)O4)CCC32C)C2(O)CCC(C(C)=O)C12C (configuration not stated) | 9.98% [at 11.6 µM] | –
5 | CN=C(NS(=O)(=O)c1ccc(Cl)cc1)N1C[C@H](c2ccccc2)C(c2ccc(Cl)cc2)=N1 | -0.255% | –
6 | COC1CC(O[C@H]2CC[C@@]3(C)C(CCC4C3CC[C@]3(C)C(C5=CC(=O)OC5)CCC43O)C2)OC(C)C1OC1OC(COC2OC(CO)C(O)C(O)C2O)C(O)C(O)C1O (some centres not stated) | – | 2.82 µM (active)
7 | Cc1c(N[C@@H](c2nnc(-c3ccc(C#N)cc3)o2)[C@H](C)O)ccc(C#N)c1Cl | 6.67% | –
8 | CC12CCC3C(C1)c1c(cc(O)c(C(=O)c4ccccc4)c1OC3(C)C)O2 (configuration not stated) | -12% [at 38.5 µM] | –
9 | C=C1C(=O)CC2OC2(C)CC2OC(=O)C(=C)C2C(O)C1OC(=O)/C(C)=C\C (configuration not stated) | 4.72% [at 38.5 µM] | –
10 | CN1C(=O)[C@@H](Cc2c[nH]c3ccccc23)N=C(c2ccccc2F)c2ccccc21 | -0.0192% | –
11 | c1ccc([C@@H]2C[C@H]2NC2CCNCC2)cc1 | 0.395% | –
12 | CN(C)[C@@H]1C(=O)C(C(N)=O)=C(O)[C@@]2(O)C(=O)C3=C(O)c4c(O)ccc(Cl)c4[C@@](C)(O)C3C[C@@H]12 (some centres not stated) | 8.71% | –
